hgDAF12 agonist = H. glycines DAF-12 receptor agonists, primary screen, cell-based, luminescence, HEK293, GAL4 fusion, UAS-luciferase. Nuclear hormone receptor DAF-12 (Heterodera glycines), GAL4 fusion. HEK293 GAL4-hgDAF12 UAS-luciferase reporter, agonist luminescence; normalized to butyrate control. activation, % at 6.8 µM. 370,000 tested, 1.8% active;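 active = activation above a cutoff set at the mean of all screened compounds plus 3 SD, cut at about 10% in these data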
DAX1 inh-1 = DAX1 (NR0B1) inhibitors on StAR promoter, primary screen, cell-based, luminescence, SF-1 (NR5A1), full-length DAX-1 | HEK293T StAR-luciferase reporter, SF-1/DAX-1 repression relief | inhibition, % at 6.8 µM | 370,000 tested, 1.1% active | AID 652010, 2013;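 active = inhibition above the mean over all tested compounds plus 3 SD, cut at about 3.6% in these data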;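 also: higher inhibition means more luminescence from relief of DAX-1 repression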
hcDAF12 agonist = H. contortus DAF-12 nuclear receptor activators, primary screen, cell-based, luminescence, HEK293, lit1-tk-luc reporter; HEK293 hcDAF-12 lit1-tk-luc reporter; 0% DMSO, 100% Δ7-dafachronic acid; activation, % at 6.8 µM; 370,000 tested, 1.4% active;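 active = activation above the mean of all tested compounds plus 3 SD, cut at about 5.5% in these data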
DAX1 inh-2 = DAX1 (NR0B1) inhibitors, primary screen, cell-based, HEK293, Gal4-DAX1, luciferase luminescence. HEK293 Gal4-DAX1 luciferase reporter. inhibition, % at 6.75 µM. Nuclear receptor subfamily 0 group B member 1 (Homo sapiens), P51843. 340,000 tested, 0.99% active;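 active = inhibition above the mean over all tested compounds plus 3 SD, cut at about 4.2% in these data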;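 also: inhibition shows as a rise in luminescence from relieved DAX1 repression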
Target sequence (P51843 207-470 limits assumed): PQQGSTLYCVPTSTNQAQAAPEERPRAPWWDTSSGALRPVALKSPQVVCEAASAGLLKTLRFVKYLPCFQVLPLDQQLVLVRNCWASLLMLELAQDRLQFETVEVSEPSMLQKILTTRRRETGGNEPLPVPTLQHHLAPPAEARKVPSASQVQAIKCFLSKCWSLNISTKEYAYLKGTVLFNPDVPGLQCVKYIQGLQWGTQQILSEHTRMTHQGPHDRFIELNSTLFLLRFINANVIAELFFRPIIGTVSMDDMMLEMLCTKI
SMARCA2 activ = SMARCA2 (BRM) function activators, primary screen, cell-based, luminescence, high throughput | 370,000 tested, 1% active | activation, % at 9.1 µM | MG213 cells, MMTV-luciferase reporter, dexamethasone, overnight; in the data active = activation above about 7.8%
ssDAF12 agonist = S. stercoralis DAF-12 nuclear receptor activators, primary screen, cell-based, luminescence, HEK293, GRIP1 co-expression, lit1-tk-luc; HEK293 ssDAF-12/GRIP1 lit1-tk-luc reporter; % of 3 µM dafachronic acid response; AID 652126, 2013; Nuclear hormone receptor DAF-12 (Strongyloides stercoralis); 370,000 tested, 1% active; activation, % at 6.8 µM;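 active = activation above the mean over all tested compounds plus 3 SD, cut at about 0.9% in these data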
LXRb hcDAF ctr = LXR agonists, Gal4 luciferase reporter, confirmation, counter-screen for hcDAF-12 agonist project, cell-based, luminescence, HEK293, H. contortus campaign; shares compounds with hcDAF12 agonist; HEK293 Gal4-LXR tk-luc reporter, 24 h; normalized: DMSO 0%, positive control 100%; activation, % at 6.8 µM; 3,400 tested, under 10 active; AID 743027, 2013;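 active = mean percent activation of the reporter above a cutoff set as the average over tested compounds plus their standard deviation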
hcDAF12 conf = H. contortus DAF-12 receptor agonists, confirmation, cell-based, luminescence, HEK293, lit1-tk-luc, triplicate; shares compounds with hcDAF12 agonist; HEK293 hcDAF-12 lit1-tk-luc reporter; % of Δ7-dafachronic acid response; activation, % at 6.8 µM; 3,400 tested, 61% active;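 active = mean activation across triplicate tests above the threshold derived from the earlier primary screen, cut at about 5.5% in these data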
Of the large screens only hits and unclear results are named; the others gave an inactive call (follow-up assays come after a bar, where shown). An excerpt weighted towards active compounds, which were near 4.8% of everything screened.

O=C(NC1=NCCS1)c1ccc(-c2ccc(Cl)cc2)o1	none
CN=C1S/C(=C/c2cc(C)n(Cc3ccccc3)c2C)C(=O)N1C	none (no result: DAX1 inh-1, DAX1 inh-2, SMARCA2 activ)
COc1ccc(N=Cc2c[nH][nH]c2=O)cc1	none
CSc1nc(O)c(/C=C2\C=Nc3ccccc32)[nH]1	hcDAF12 agonist 12 | LXRb hcDAF ctr inactive | hcDAF12 conf 11
Cc1cc(C(=O)NCC(=O)OCC(=O)N2CCCCCC2)ccc1[N+](=O)[O-]	none
COCCNC(=O)c1cc2c(-c3ccc(Cl)cc3)nn(C)c2s1	hcDAF12 agonist 6.8 | LXRb hcDAF ctr inactive | hcDAF12 conf inactive
CSCCCNC(=O)CN1C(=O)C2CCCCN2C(=O)c2ccccc21 (configuration not stated)	none (no result: DAX1 inh-2)
Cc1sc(N)nc1-c1ccc2c(c1)OCCO2	none
Cn1nc(-c2ccc(Cl)cc2)c2cc(C(=O)NCCCN3CCCC3)sc21	hcDAF12 agonist 9.5 | LXRb hcDAF ctr inactive | hcDAF12 conf 6.5
O=C(NCc1ccco1)c1noc2c1CCCC2	none
Cn1c(C(C#N)C(=O)c2ccco2)nc2ccccc21 (configuration not stated)	hcDAF12 agonist 7.2 | LXRb hcDAF ctr inactive | hcDAF12 conf 9.6
CCCCn1cnc2c(oc3nc4c(cc32)CCCC4)c1=O	hgDAF12 agonist 11, hcDAF12 agonist 8.3 | LXRb hcDAF ctr inactive | hcDAF12 conf inactive
CCC(C)(C)C(=O)N1CCC(C(=O)NC2CCCc3ccccc32)CC1 (configuration not stated)	none (no result: DAX1 inh-2)
CCOC(=O)C1=C(C)Nc2ncnn2C1c1c[nH]c2ccccc12 (configuration not stated)	none
N#C/C(=C\c1ccc(-c2ccc(C(=O)O)cc2)o1)C(=O)Nc1ccc(F)cc1	hcDAF12 agonist 6.9 | LXRb hcDAF ctr inactive | hcDAF12 conf inactive
C=CCn1c(SCC(=O)Nc2ccc(CCCC)cc2)nnc1-c1ccc(Cl)cc1	none (no result: DAX1 inh-2)
Cn1c(NC(=O)c2ccccc2)nc(Cc2ccccc2)c1-c1ccccc1	none (no result: DAX1 inh-2)
CCCCc1c(-c2ccccc2OC)ncn1Cc1ccccc1C	none (no result: DAX1 inh-2)
CCOc1ccc(CCNC(=O)c2cc3ccsc3n2C)cc1OC	none (no result: DAX1 inh-2)
O=C(C1CCCN1S(=O)(=O)c1cccc([N+](=O)[O-])c1)N1CCN(c2ccccc2)CC1 (configuration not stated)	none (no result: DAX1 inh-2)
O=C(COc1ccc2ccccc2c1Br)N1CCOCC1	none
Cc1ccc([N+](=O)[O-])cc1N/C=C/C(=O)c1ccco1	hcDAF12 agonist 8.1 | LXRb hcDAF ctr inactive | hcDAF12 conf 6.1
CN1CCCCC(NC(=O)c2ccc(C#N)cc2)C1=O (configuration not stated)	none (no result: DAX1 inh-2)
Cc1csc(N/N=C/c2ccccc2F)n1	hcDAF12 agonist 7.2 | LXRb hcDAF ctr inactive | hcDAF12 conf 10.2
O=C1C(C=NCc2ccco2)=C(O)c2ccccc21	hgDAF12 agonist 15, hcDAF12 agonist 13, DAX1 inh-2 4.3, ssDAF12 agonist 1.4 | LXRb hcDAF ctr inactive | hcDAF12 conf 12
O=C(CSc1nnc(Cc2cc(=O)[nH]c(=O)[nH]2)n1-c1ccccc1)N1CCCc2ccccc21	none
COc1ccc(CC(=O)O/N=C(\N)c2ccc(C)cc2)cc1	hcDAF12 agonist 7.7, ssDAF12 agonist 1.6 | LXRb hcDAF ctr inactive | hcDAF12 conf 8.5
Cc1ccc(-c2nnc(SCC(=O)Nc3ccc(Oc4ccccc4)cc3)n2-c2ccc(Cl)cc2)cc1	none (no result: DAX1 inh-2)
Cc1cc(C)c(S(=O)(=O)NCCn2c(C)cc3ccccc32)c(C)c1	hcDAF12 agonist 7.1 | LXRb hcDAF ctr inactive | hcDAF12 conf inactive
CN(C)c1c2ccccc2nc2c(F)c(F)c(F)c(F)c12	none (no result: hgDAF12 agonist, DAX1 inh-1, hcDAF12 agonist, SMARCA2 activ, ssDAF12 agonist)
CN(C)C(CNC(=O)CCS(=O)(=O)c1ccccc1)c1ccccc1 (configuration not stated)	hcDAF12 agonist 8.9 | LXRb hcDAF ctr inactive | hcDAF12 conf 7.1
O=C(Nc1cccc(F)c1)Nc1ccccn1	hcDAF12 agonist 8.7 | LXRb hcDAF ctr inactive | hcDAF12 conf inactive
Cc1ccc(NC(=S)Nc2ccccn2)cc1C	hgDAF12 agonist 13, hcDAF12 agonist 8.6, ssDAF12 agonist 1.8 (no result: DAX1 inh-2) | LXRb hcDAF ctr inactive | hcDAF12 conf 11
Cc1ccc(/C=C2\OC(=O)c3ccccc32)cc1	hcDAF12 agonist 8.4 | LXRb hcDAF ctr inactive | hcDAF12 conf 8.5
Cc1cc(C)cc(NC(=S)Nc2ccccn2)c1	hcDAF12 agonist 7.5 | LXRb hcDAF ctr inactive | hcDAF12 conf inactive
CC[C@@H](CCCc1ccc(F)cc1)CN(Cc1ccc(OC)cc1)S(=O)(=O)c1ccc(C)cc1	none (no result: DAX1 inh-2)
O=C(CC(Nc1cccc(Cl)c1Cl)C(=O)OCC(=O)c1cccs1)c1ccccc1 (configuration not stated)	hcDAF12 agonist 7.4 | LXRb hcDAF ctr inactive | hcDAF12 conf inactive
c1ccc2cc3[nH]c(CNc4nc(N5CCOCC5)nc5c4ncn5-c4ccsc4)nc3cc2c1	none (no result: DAX1 inh-1, DAX1 inh-2, SMARCA2 activ)
Cc1cccc(-c2noc(-c3ccc(Cl)cc3[N+](=O)[O-])n2)c1	hgDAF12 agonist 12.6, hcDAF12 agonist 8.9 | LXRb hcDAF ctr inactive | hcDAF12 conf 7.7
O=C(NCc1cc2ccccc2[nH]1)C1CCC(=O)N(CCCN2CCCC2=O)C1 (configuration not stated)	hcDAF12 agonist 6.9 | LXRb hcDAF ctr inactive | hcDAF12 conf inactive
O=C(Nc1ccc2nccnc2c1)c1cnccn1	hcDAF12 agonist 6.7 | LXRb hcDAF ctr inactive | hcDAF12 conf inactive
O=[N+]([O-])c1cc(S(=O)(=O)Nc2ccccc2)ccc1NCc1ccccc1	none
CC(C)(C)NC(=O)[C@H](c1cccnc1)N(C(=O)c1ccco1)c1ccc(C(C)(C)C)cc1	none (no result: DAX1 inh-1, DAX1 inh-2, SMARCA2 activ)
COc1ccc2nc(N/C(N)=N/C(=S)Nc3c(C)cccc3C)nc(C)c2c1	none
